Compound activity from PubChem BioAssay.
KB-3-1 cytotox: KB-3-1 parental cell cytotoxicity; KB-3-1 viability, CellTiter-Glo ATP luminescence, 72 h; Potency, µM (top dose mostly 46.1 µM), hits mostly cytotoxic; 400,000 tested, 1.4% active; further: nearly all actives have a fitted effect of over 60% in size
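Parental KB-3-1 viability, qHTS format: 72 h compound exposure, 37 °C; CellTiter-Glo; media-only wells and DMSO plates as controls; concentration-effect fits on corrected data.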
DT40 TDP1 no CPT: qHTS for Inhibitors of human tyrosyl-DNA phosphodiesterase 1 (TDP1): qHTS in cells in absence of CPT; AID 686978, 2013; DT40 Tdp1-/- hTDP1 cells, no CPT, ATP luminescence, 48 h; 420,000 tested, 15% active; Potency, µM (titrated, usually from 46.2 µM), usual class: inhibitors; further: nearly all actives have a fitted effect of over 55% in size
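Chicken DT40 Tdp1-/- cells stably complemented with human TDP1 were seeded at 400 cells/well with DMSO in place of 20 nM camptothecin. After compound pinning, cells grew at least 48 hr at 37 °C; viability read by CellTiter-Glo luminescence.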
HT1080NT lethal: kills 2HG-producing HT-1080-NT fibrosarcoma cells; 360,000 tested, 1.6% active; Potency, µM (series often up to 46.1 µM), most hits filed as cytotoxic; HT-1080-NT fibrosarcoma viability, CellTiter-Glo ATP luminescence, 48 h;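 further: NT is the 2HG producing partner of a matched IDH1 knockdown line; nearly all actives have a fitted effect of over 55% in size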
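Compounds were tested in concentration-response format on HT-1080-NT cells for 48 hours at 37 degrees C. Cell viability came from CellTiter-Glo luminescence; curves were classified by r2, response magnitude and activity.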
HT1080 IDH1KD tx: HT-1080 IDH1 knockdown cell toxicity (counter line). AID 686971. 360,000 tested, 2% active. HT-1080 IDH1 knockdown viability, ATP luminescence, 48 h. Potency, µM (top dose mostly 46.1 µM), most hits filed as cytotoxic
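Luminescent ATP read-out (CellTiter-Glo, 10 min at room temperature) after 48 h compound exposure at 37 °C gave viability of IDH1-knockdown HT-1080 cells. Activity was normalised to DMSO and cell-free wells, then fitted as concentration-response curves.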
KB-V1 MDR tox: KB-V1 MDR subline cytotoxicity. KB-V1 MDR cells viability, CellTiter-Glo, 72 h. Potency, µM (series often up to 46.1 µM), actives largely listed as cytotoxic. 400,000 tested, 3.4% active; further: nearly all actives have a fitted effect of over 60% in size
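KB-V1 cells (P-gp-expressing MDR subline of KB-3-1) in phenol-red-free DMEM with 10% FBS were exposed to library compounds over a concentration series for 72 h at 37 degrees C. Viability read by CellTiter-Glo luminescence; concentration-effect curves fitted after normalization.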
DT40 TDP1 CPT: growth inhibition of DT40 Tdp1-/-;hTDP1 cells with camptothecin (screen for TDP1 inhibitors); chicken DT40 Tdp1-/-;hTDP1 cells + 20 nM CPT, ATP luminescence, 48 h; Potency, µM (doses to about 46.2 µM), most hits filed as inhibitors; 420,000 tested, 12% active; further: nearly all actives have a fitted effect of over 55% in size
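Chicken DT40 Tdp1-/- cells stably complemented with human TDP1 were seeded at 400 cells/well in medium containing 20 nM camptothecin, exposed to pin-transferred compounds, and grown at 37 °C for at least 48 hr. Viability was read as ATP luminescence.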
Of the large screens only hits and unclear results are named; the others gave an inactive call. A selection: hits, their analogues and other compounds. The true share with any hit is near 19%. The call rests on the fitted dose curve; in most records, active means well fitted curve in the direction sought with a large enough effect; inconclusive means small, poorly fitted or top-dose-only effect, or another doubt; inactive means no such curve, though single readings can be large; an effect the other way counts as inactive or inconclusive.

Oc1ccc(C[C@@H]2CNCCN2CCc2cccc3ccccc23)cc1	DT40 TDP1 no CPT 21µM, DT40 TDP1 CPT 15µM
O=S(=O)(c1ccccc1)N1CCN(C(=S)NCc2ccccc2)CC1	DT40 TDP1 no CPT inconclusive, KB-V1 MDR tox inconclusive
O=C(c1ccc2c(c1)N(Cc1ccccc1)C(=O)c1ccccc1S2=O)N1CCC(Cc2ccccc2)CC1 (stereo not drawn)	KB-3-1 cytotox inconclusive, DT40 TDP1 no CPT 6.51µM, KB-V1 MDR tox inconclusive, DT40 TDP1 CPT 6.51µM (no result: HT1080NT lethal, HT1080 IDH1KD tx)
CC(=O)c1c(C)[nH]c(C(=O)Nc2ccc(Cl)c(S(=O)(=O)N(C)C)c2)c1C	DT40 TDP1 no CPT inconclusive, DT40 TDP1 CPT inconclusive
Cc1cccn2c(=O)c3cc(C(=O)NC4CCCCC4)c(=N)n(CCN4CCOCC4)c3nc12	DT40 TDP1 no CPT inconclusive, DT40 TDP1 CPT inconclusive
COc1cc2c(cc1OC)C(NNC(=O)c1ccc(Br)o1)=NC(C)(C)C2	DT40 TDP1 no CPT inconclusive, DT40 TDP1 CPT 21µM
CCOc1ccc(NC(=O)CN2C(=O)C3(SCC(=O)N3c3ccc(F)cc3)c3ccccc32)cc1 (stereo not drawn)	DT40 TDP1 no CPT inconclusive, DT40 TDP1 CPT 23µM (no result: HT1080NT lethal, HT1080 IDH1KD tx)
CC[C@]12CCCN3CCc4c(n(c5ccccc45)[C@@](O)(C(=O)OC)C1)[C@@H]32	none
Cc1cccc(N2CCN(S(=O)(=O)c3c(C)[nH]c(C)c3C(=O)N3CCCCC3)CC2)c1C	KB-3-1 cytotox inconclusive, DT40 TDP1 no CPT inconclusive, HT1080 IDH1KD tx inconclusive, DT40 TDP1 CPT 21µM
COc1ccc2cc1Oc1ccc(cc1)CC1c3c(cc(OC)c4c3Oc3cc5c(cc3O4)CCNC5C2)CCN1C (stereo not drawn)	KB-3-1 cytotox 16µM, DT40 TDP1 no CPT 1.6µM, HT1080NT lethal inconclusive, HT1080 IDH1KD tx 18µM, KB-V1 MDR tox inconclusive, DT40 TDP1 CPT 2.9µM
Cc1ccc(Cn2cnc3c(nnn3Cc3ccc(Cl)cc3)c2=O)cc1	DT40 TDP1 CPT inconclusive
O=C(CCNS(=O)(=O)c1cccc(C(F)(F)F)c1)NC1CC1	KB-V1 MDR tox inconclusive
CCCCN(CCCC)S(=O)(=O)c1ccc(C(=O)Nc2sc3c(c2C(N)=O)CCN(CC)C3)cc1	DT40 TDP1 no CPT inconclusive, DT40 TDP1 CPT inconclusive (no result: HT1080NT lethal, HT1080 IDH1KD tx)
CC(C)C1N=C2c3ccccc3N=C(SCc3cc(=O)n4cc(Cl)ccc4n3)N2C1=O (stereo not drawn)	KB-3-1 cytotox inconclusive, DT40 TDP1 no CPT 15µM, KB-V1 MDR tox 23µM, DT40 TDP1 CPT inconclusive
CCC(C(=O)Oc1c(C(C)C)cccc1C(C)C)c1ccccc1 (stereo not drawn)	none
CCOC(=O)C1(Cc2cccc(F)c2)CCN(C(=O)c2cnc(C)cn2)CC1	none
COc1ccc2cc(C)c3nnc(SCC(=O)Nc4nc(-c5ccc(F)cc5)cs4)n3c2c1	KB-3-1 cytotox inconclusive, DT40 TDP1 no CPT 23µM, KB-V1 MDR tox inconclusive, DT40 TDP1 CPT 21µM
CN(Cc1ccc(Cl)s1)C(=O)CNC(=O)CNC(=O)c1ccc(Cl)cc1Cl	none
Cc1nn(C)cc1/C=C/C(=O)c1cccs1	KB-V1 MDR tox inconclusive
CCOc1ccc(CCNC(=O)CCSCc2cccc(Cl)c2)cc1OCC	DT40 TDP1 no CPT 21µM, DT40 TDP1 CPT inconclusive (no result: KB-3-1 cytotox, HT1080NT lethal, HT1080 IDH1KD tx, KB-V1 MDR tox)
COc1ccccc1N1CCN(C(=O)N2CCOCC2)CC1	none
CCS(=O)(=O)c1ccccc1C(=O)N(Cc1cccnc1)c1nc2cc(C)c(C)cc2s1	DT40 TDP1 no CPT 23µM, DT40 TDP1 CPT inconclusive (no result: KB-3-1 cytotox, HT1080NT lethal, HT1080 IDH1KD tx, KB-V1 MDR tox)
Clc1ccc(Nc2nc(N3CCOCC3)nc(N3CCOCC3)n2)cc1Cl	DT40 TDP1 no CPT 9.2µM, DT40 TDP1 CPT inconclusive
CCOC(=O)c1cc(C(=O)OCC)c(=O)[nH]c1N1CCCC1	DT40 TDP1 no CPT inconclusive, KB-V1 MDR tox inconclusive
COc1ccc(NC(=O)COc2ccc(/C=C/c3cc[n+](C)cc3)cc2OC)cc1	KB-3-1 cytotox inconclusive, DT40 TDP1 no CPT 23µM, DT40 TDP1 CPT inconclusive
